# “And” between values parts separate entries of the source, which are not always exact repeats. Identical values can stand only once. Out of some 5,500 compounds screened, about 2,000 (36%) were called active. Not shown: some 18% with an inconclusive outcome. Cut-off read from the data, not from the text of the source: active = normalized growth mostly below about 0.91 (no sharp cut-off); inconclusive = no clear call, values can overlap the other calls; inactive = mostly above about 0.92. Some of the results follow.
# Assay: chemical genetic growth profiling, strain panel (AID 1159580);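 note: tested at 20 µM; growth read once vehicle control cultures reached saturation at 30 °C; 1 = growth at the plate median or of vehicle wells; lower values mean less growth of the strain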
# Conditions: S. cerevisiae deletion strains, growth OD
compound,measurement,setting,value
O=C(O)c1ccccc1-c1c2cc(Br)c(=O)cc-2oc2[c]([Hg])c(O)c(Br)cc12,normalized growth,"locus YAL013W, strain DEP1, stronger effect = lower value",0.0843 (active)
same,normalized growth,"locus YAL021C, strain ccr4, stronger effect = lower value",1.01 (inactive)
same,normalized growth,"locus YAL026C, strain drs2, stronger effect = lower value",1.04 (inactive)
same,normalized growth,"locus YAL030W, strain snc1, stronger effect = lower value",1.03 (inactive)
same,normalized growth,"locus YBL061C, strain skt5, stronger effect = lower value",1.04 (inactive)
same,normalized growth,"locus YBR009C, strain hhf1, stronger effect = lower value",1.03 (inactive)
same,normalized growth,"locus YBR021W, strain FUR4, stronger effect = lower value",0.61 (active)
same,normalized growth,"locus YBR023C, strain chs3, stronger effect = lower value",1.04 (inactive)
same,normalized growth,"locus YBR171W, strain sec66, stronger effect = lower value",1.06 (inactive)
same,normalized growth,"locus YBR229C, strain ROT2, stronger effect = lower value",0.972 (inactive)
same,normalized growth,"locus YBR231C, strain swc5, stronger effect = lower value",1.04 (inactive)
same,normalized growth,"locus YBR279W, strain paf1, stronger effect = lower value",0.594 (active)
same,normalized growth,"locus YCL011C, strain gbp2, stronger effect = lower value",1.05 (inactive)
same,normalized growth,"locus YCL016C, strain dcc1, stronger effect = lower value",1.06 (inactive)
same,normalized growth,"locus YCL029C, strain bik1, stronger effect = lower value",0.996 (inactive)
same,normalized growth,"locus YCR088W, strain abp1, stronger effect = lower value",1.03 (inactive)
same,normalized growth,"locus YDL005C, strain med2, stronger effect = lower value",1.02 (inactive)
same,normalized growth,"locus YDL035C, strain GPR1, stronger effect = lower value",0.453 (active)
same,normalized growth,"locus YDL040C, strain nat1, stronger effect = lower value",1.05 (inactive)
same,normalized growth,"locus YDL074C, strain BRE1, stronger effect = lower value",0.866 (inactive)
same,normalized growth,"locus YDL101C, strain DUN1, stronger effect = lower value",0.936 (inactive)
same,normalized growth,"locus YDL134C, strain PPH21, stronger effect = lower value",0.102 (active)
same,normalized growth,"locus YDL185W, strain tfp1, stronger effect = lower value",0.622 (active)
same,normalized growth,"locus YDL192W, strain arf1, stronger effect = lower value",0.0635 (active)
same,normalized growth,"locus YDR001C, strain nth1, stronger effect = lower value",1.04 (inactive)
same,normalized growth,"locus YDR069C, strain doa4, stronger effect = lower value",1.02 (inactive)
same,normalized growth,"locus YDR101C, strain arx1, stronger effect = lower value",1.01 (inactive)
same,normalized growth,"locus YDR137W, strain rgp1, stronger effect = lower value",1.2 [resistant] (active)
same,normalized growth,"locus YDR150W, strain NUM1, stronger effect = lower value",0.732 (active)
same,normalized growth,"locus YDR159W, strain sac3, stronger effect = lower value",1.05 (inactive)
same,normalized growth,"locus YDR162C, strain NBP2, stronger effect = lower value",0.736 (active)
same,normalized growth,"locus YDR195W, strain ref2",0.982 (inactive)
same,normalized growth,"locus YDR297W, strain sur2, stronger effect = lower value",1.04 (inactive)
same,normalized growth,"locus YDR318W, strain mcm21, stronger effect = lower value",0.07 (active)
same,normalized growth,"locus YDR334W, strain swr1, stronger effect = lower value",1.03 (inactive)
same,normalized growth,"locus YDR335W, strain msn5, stronger effect = lower value",1.03 (inactive)
same,normalized growth,"locus YDR388W, stronger effect = lower value",0.0603 (active)
same,normalized growth,"locus YDR392W, strain spt3, stronger effect = lower value",0.796 (inactive)
same,normalized growth,"locus YDR502C, strain sam2, stronger effect = lower value",0.814 (active)
same,normalized growth,"locus YEL003W, strain gim4, stronger effect = lower value",1.02 (inactive)
same,normalized growth,"locus YEL037C, strain rad23, stronger effect = lower value",1.03 (inactive)
same,normalized growth,"locus YEL061C, strain CIN8 (second series), stronger effect = lower value",1.05 (inactive)
same,normalized growth,"locus YEL061C, strain CIN8, stronger effect = lower value",0.984 (inactive)
same,normalized growth,"locus YER015W, strain faa2, stronger effect = lower value",1.04 (inactive)
same,normalized growth,"locus YER016W, strain bim1, stronger effect = lower value",1.06 (inactive)
same,normalized growth,"locus YER110C, stronger effect = lower value",0.655 (active)
same,normalized growth,"locus YER111C, strain swi4, stronger effect = lower value",1.03 (inactive)
same,normalized growth,"locus YER155C, strain BEM2 (second series), stronger effect = lower value",1.03 (inactive)
same,normalized growth,"locus YER155C, strain BEM2, stronger effect = lower value",1.02 (inactive)
same,normalized growth,"locus YER167W, strain BCK2, stronger effect = lower value",0.0686 (active)
same,normalized growth,"locus YFR010W, strain ubp6, stronger effect = lower value",1.02 (inactive)
same,normalized growth,"locus YGL078C, strain dbp3, stronger effect = lower value",0.0613 (active)
same,normalized growth,"locus YGL086W, strain mad1, stronger effect = lower value",0.0593 (active)
same,normalized growth,"locus YGL167C, strain pmr1, stronger effect = lower value",1.06 (inactive)
same,normalized growth,"locus YGL173C, strain kem1, stronger effect = lower value",0.973 (inactive)
same,normalized growth,"locus YGL227W, strain vid30, stronger effect = lower value",1.05 (inactive)
same,normalized growth,"locus YGL240W, strain doc1, stronger effect = lower value",1 (inactive)
same,normalized growth,"locus YGL248W, strain PDE1, stronger effect = lower value",0.0521 (active)
same,normalized growth,"locus YGL253W, strain hxk2, stronger effect = lower value",1.02 (inactive)
same,normalized growth,"locus YGR078C, strain PAC10, stronger effect = lower value",0.369 (active)
same,normalized growth,"locus YGR135W, strain pre9, stronger effect = lower value",0.0708 (active)
same,normalized growth,"locus YGR229C, strain SMI1, stronger effect = lower value",0.106 (active)
same,normalized growth,"locus YGR252W, strain gcn5, stronger effect = lower value",0.178 (active)
same,normalized growth,"locus YHR013C, strain ard1, stronger effect = lower value",0.121 (active)
same,normalized growth,"locus YHR027C, strain rpn1, stronger effect = lower value",1.01 (inactive)
same,normalized growth,"locus YHR030C, strain SLT2, stronger effect = lower value",0.146 (active) and 0.163 (active)
same,normalized growth,"locus YHR079C, strain IRE1 (second series), stronger effect = lower value",0.884 (active)
same,normalized growth,"locus YHR079C, strain IRE1, stronger effect = lower value",0.406 (active)
same,normalized growth,"locus YHR094C, strain hxt1, stronger effect = lower value",0.0904 (active)
same,normalized growth,"locus YHR129C, strain ARP1, stronger effect = lower value",0.939 (inactive)
same,normalized growth,"locus YHR142W, strain chs7, stronger effect = lower value",0.951 (inactive)
same,normalized growth,"locus YHR200W, strain rpn10, stronger effect = lower value",0.0659 (active)
same,normalized growth,"locus YIL066C, strain RNR3, stronger effect = lower value",0.0637 (active)
same,normalized growth,"locus YIL073C, strain SPO22, stronger effect = lower value",0.127 (active)
same,normalized growth,"locus YIL125W, strain kgd1, stronger effect = lower value",0.0621 (active)
same,normalized growth,"locus YIR030C, strain dcg1, stronger effect = lower value",1 (inactive)
same,normalized growth,"locus YJL092W, strain hpr5, stronger effect = lower value",1.04 (inactive)
same,normalized growth,"locus YJL095W, strain BCK1 (second series), stronger effect = lower value",1.03 (inactive)
same,normalized growth,"locus YJL095W, strain BCK1, stronger effect = lower value",0.834 (inactive) and 0.144 (active)
same,normalized growth,"locus YJL115W, strain asf1, stronger effect = lower value",1.03 (inactive)
same,normalized growth,"locus YJL129C, strain trk1, stronger effect = lower value",1.12 (inactive)
same,normalized growth,"locus YJL134W, strain LCB3, stronger effect = lower value",1.02 (inactive)
same,normalized growth,"locus YJL154C, strain vps35, stronger effect = lower value",1.04 (inactive)
same,normalized growth,"locus YJL164C, strain tpk1, stronger effect = lower value",1.01 (inactive)
same,normalized growth,"locus YJL166W, strain qcr8, stronger effect = lower value",1.02 (inactive)
same,normalized growth,"locus YJL168C, strain set2, stronger effect = lower value",0.0944 (active)
same,normalized growth,"locus YJL187C, strain SWE1 (second series), stronger effect = lower value",0.955 (inactive)
same,normalized growth,"locus YJL187C, strain SWE1, stronger effect = lower value",1.01 (inactive)
same,normalized growth,"locus YJR043C, strain POL32, stronger effect = lower value",0.868 (inactive)
same,normalized growth,"locus YJR066W, strain TOR1, stronger effect = lower value",0.439 (active)
same,normalized growth,"locus YJR075W, strain HOC1, stronger effect = lower value",0.946 (inactive)
